Assay results published in PubChem BioAssay (NCATS).
Results filed as inconclusive are left out. Active and inactive are the calls of the source. Calls come from the whole dose curve; as a rule, active = well fitted curve in the direction sought with a large enough effect; inconclusive = small, poorly fitted or top-dose-only effect, or another doubt; inactive = no such curve, though single readings can be large; an effect the other way counts as inactive or inconclusive.

How the values were obtained:
[1] = molecular target: Alpha-galactosidase A (Homo sapiens) (UniProt P06280); assay: Counterscreen for Glucocerebrosidase Inhibitors: qHTS Assay for Human alpha-Galactosidase at pH 4.5 (AID 992)
Sequence of Alpha-galactosidase A (Homo sapiens) (P06280 whole entry, looked up): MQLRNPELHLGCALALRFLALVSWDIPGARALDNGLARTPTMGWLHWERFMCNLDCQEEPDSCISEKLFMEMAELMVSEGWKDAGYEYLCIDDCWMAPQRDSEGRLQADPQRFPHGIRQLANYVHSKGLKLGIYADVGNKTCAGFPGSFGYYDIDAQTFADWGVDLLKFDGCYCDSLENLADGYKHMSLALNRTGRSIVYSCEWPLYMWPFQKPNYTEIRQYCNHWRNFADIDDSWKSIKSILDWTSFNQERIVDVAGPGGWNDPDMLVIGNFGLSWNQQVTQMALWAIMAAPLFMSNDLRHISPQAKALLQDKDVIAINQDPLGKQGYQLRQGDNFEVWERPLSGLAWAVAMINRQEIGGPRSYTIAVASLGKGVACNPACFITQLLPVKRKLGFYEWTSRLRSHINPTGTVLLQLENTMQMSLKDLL
In short: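 Human enzyme (2 nM) with 80 uM 4-methylumbelliferyl alpha-D-galactopyranoside in 50 mM citric acid, 0.005% Tween-20, pH 4.5, 20 min at room temperature. Compounds 0.7 nM–77 uM; fluorescence Ex 365/Em 440 after pH 10 stop; AC50 from Hill fits.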

[2] = molecular target: DNA repair nuclease/redox regulator APEX1 (Homo sapiens) (UniProt P27695); assay: qHTS Validation Assay for Inhibitors of the Human Apurinic/apyrimidinic Endonuclease 1 (APE1) (AID 1705;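 note: TAMRA fluorescence gain over two minutes as APE1 cuts a quenched THF abasic duplex; series mostly up to about 57 µM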)
Sequence of DNA repair nuclease/redox regulator APEX1 (Homo sapiens) (P27695 whole entry, looked up): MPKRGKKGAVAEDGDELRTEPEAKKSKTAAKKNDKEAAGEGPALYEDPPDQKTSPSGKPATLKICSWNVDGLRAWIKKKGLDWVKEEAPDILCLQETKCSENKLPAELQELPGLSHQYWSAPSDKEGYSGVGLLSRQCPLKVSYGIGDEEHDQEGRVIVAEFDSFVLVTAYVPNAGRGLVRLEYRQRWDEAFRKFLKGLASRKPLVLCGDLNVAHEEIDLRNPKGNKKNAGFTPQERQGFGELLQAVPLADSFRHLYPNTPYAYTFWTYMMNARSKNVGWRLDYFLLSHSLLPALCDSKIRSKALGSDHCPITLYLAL
In short: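 Substrate: 50 nM final fluorophore/quencher THF-abasic duplex. Enzyme preincubated with compounds 15 min, RT. Progress derived from fluorescence difference, third minus first kinetic read.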

[3] = Counterscreen for APE1 Inhibitors: Fluorescent Dye Displacement Validation Assay (AID 1707)
In short: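 Thiazole Orange (250 nM) bound to 50 nM TAMRA-labelled dsDNA with tetrahydrofuran abasic site; displacement by DNA-binding compounds lowers fluorescence. Buffer 50 mM Tris-HCl pH 7.5, 50 mM NaCl, 2 mM MgCl2, 0.01% Tween-20; endpoint read at 480/540 nm.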

[4] = qHTS for differential inhibitors of proliferation of Plasmodium falciparum line 7G8 (AID 1815);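 note: parasite growth measured after three days of incubation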; note: potency is the fitted concentration of half-maximal effect
[5] = qHTS for differential inhibitors of proliferation of Plasmodium falciparum line GB4 (AID 1816); settings: Potency: Plasmodium falciparum GB4 proliferation inhibition;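 note: parasite growth measured after 72 h incubation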; note: potency is the fitted concentration of half-maximal effect
[6] = qHTS for differential inhibitors of proliferation of Plasmodium falciparum line 3D7 (AID 1876); note: potency is the fitted concentration of half-maximal effect
[7] = molecular target: alpha-glucosidase (Oryza sativa, rice) (UniProt Q653V4); assay: Counterscreen for Glucocerebrosidase Inhibitors: qHTS Assay for Rice alpha-Glucosidase at pH 5.0 (AID 997)
In short: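 Rice alpha-glucosidase (4 nM final) with 400 uM 4-methylumbelliferyl-alpha-D-glucopyranoside in citrate buffer pH 5.0, 20 min at room temperature, stopped at pH 10; fluorescence 365/440 nm, compounds 0.7 nM–77 uM, AC50 from Hill fits.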

[8] = molecular target: Endonuclease 4 (Escherichia coli (strain K12)) (UniProt P0A6C1); assay: Counterscreen for APE1 Inhibitors: qHTS Validation Assay for Inhibitors of Endonuclease IV (AID 1708)
In short: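 2 nM enzyme was preincubated with compounds for 15 min at room temperature in 50 mM Tris-HCl pH 7.5, 50 mM NaCl, 2 mM MgCl2, 1 mM DTT, 0.01% Tween-20. 50 nM THF-abasic TAMRA/BHQ-2 duplex substrate started the reaction.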

Measured: Potency

O=C(N[C@@H](Cc1ccccc1)C(=O)CCl)OCc1ccccc1
active: [4] 8.91 µM | [5] 10 µM | [6] 11.2 µM
inactive: [1] | [2] | [3]

O=C1Cc2c([nH]c3ccc(Br)cc23)-c2ccccc2N1
inactive: [1] | [7] | [2] | [3]
active: [4] 8.91 µM | [5] 10 µM | [6] 11.2 µM

COc1ccc2c(c1)c(CC(=O)O)c(C)n2C(=O)c1ccccc1
inactive: [1] | [7] | [2] | [3] | [8] | [4] | [5] | [6]

NCC(O)C1CCCCCCC1 (configuration not stated)
inactive: [2] | [3] | [8] | [6]
active: [4] 12.6 µM | [5] 5.62 µM

O=c1oc(Cl)c(Cl)c2ccccc12
inactive: [1] | [7] | [2] | [3] | [5] | [6]

COc1ccccc1N1CCN(CCN(C(=O)c2ccc(F)cc2)c2ccccn2)CC1
inactive: [1] | [7] | [2] | [8]

C[C@@]1(C2CCCC2)Cc2cc(OCC(=O)O)c(Cl)c(Cl)c2C1=O
inactive: [2] | [3] | [8] | [4] | [5] | [6]

N#CC(=C(\N)Sc1ccccc1N)/C(C#N)=C(/N)Sc1ccccc1N
inactive: [2] | [3] | [8]
active: [4] 2.51 µM | [5] 4.47 µM | [6] 3.98 µM

N=C(N)c1ccc(OCCCCCOc2ccc(C(=N)N)cc2)cc1 (tested in a mixture with another compound)
active: [4] 0.282 µM | [5] 0.251 µM | [6] 0.0891 µM
inactive: [1] | [2] | [3] | [8]

CCC1(O)CC2CN(CCc3c([nH]c4ccccc34)[C@@](C(=O)OC)(c3cc4c(cc3OC)N(C)C3[C@]45CCN4CC=C[C@@](CC)([C@@H](OC(C)=O)[C@]3(O)C(=O)OC)[C@H]45)C2)C1 (some centres not stated)
inactive: [2] | [3] | [8]
active: [4] 1.12 µM | [5] 2.51 µM | [6] 0.631 µM
